Compounds without any hit were thinned out: in the full panel of roughly 79,000, 15% have a hit. Calls of active or inactive are those of the source. Cut-off read from the data, not from the text of the source: active = growth inhibition above about 70%; inactive = the rest.
Assay: NCI Yeast Anticancer Drug Screen. Data for the bub3 strain (AID 167)
Settings: S. cerevisiae bub3 mutant strain, at 50.0 µM, stronger effect = higher value
Method: Growth inhibition of yeast strains with defined genetic alterations is measured as a screen for potential anti-cancer activity. Selected strains with alterations in DNA damage repair or cell cycle control were exposed to compounds and growth inhibition was measured relative to vehicle treated controls. The strain used in this assay is bub3

SMILES	growth inhibition
CC(=O)OCC(CO)(CO)COC(C)=O	-3.7% (inactive)
CCOC(=O)C1(C)CCC(C(=O)OC)C1=O (stereo not given)	-59.6% (inactive)
O=C(O)C(O)C(O)C(O)C(O)C(O)CO.[NH-]C1CCCCC1[NH-].[Pt+2] (stereo not given)	6.15% (inactive)
Cc1ccc(CNc2ccccc2)cc1	14.7% (inactive)
COc1ccccc1/C=C(\S)C(=O)O	-12.7% (inactive)
O=C(O)c1ccncc1S(=O)(=O)O	-23.5% (inactive)
O=C(C[n+]1cc(Br)cc(Br)c1)c1ccc(Cl)cc1	-30.1% (inactive)
Clc1ccccc1C1N2CCCCC2[C@@H]2c3[nH]c4ccccc4c3CCN12 (stereo not given in full)	12.6% (inactive)
CC(C)(C)OC(=O)NC1CCC(C(C)(C)C)CC1 (stereo not given)	7.9% (inactive)
CC(=O)Nc1cc(Cl)c(Oc2ccccc2)cc1[N+](=O)[O-]	52% (inactive)
CSc1nc(C)c(Br)c(=O)n1C1OC(COC(C)=O)C(OC(C)=O)C(OC(C)=O)C1OC(C)=O (stereo not given)	-19.9% (inactive)
Nc1nc(Br)nc2ncn(C3CC(O)C(CO)O3)c12 (stereo not given)	-0.85% (inactive)
O=C(NCCc1ccccc1)[C@H]1CCCC[C@@H]1CCO	-39.8% (inactive)
CCCCCCC[CH2][Sn]1([CH2]CCCCCCC)[O]C2C(CO)OC(n3ccc4c(N)ncnc43)C2[O]1 (stereo not given)	4.45% (inactive)
Cc1cccc(-c2nnc(-c3cccc4ccccc34)o2)c1	26.5% (inactive)
CN1CNC(=O)c2n[nH]nc21	13.1% (inactive)
Cc1cc2c(=O)c(C(=O)O)c[nH]c2cc1-n1cccc1	36.3% (inactive)
COc1ccccc1NC(=O)NC1CCCCC1	5.5% (inactive)
C=C(C)COC(=O)Nc1cccc(Cl)c1	10.2% (inactive)
O=c1[nH]nc(-c2ccccc2)n1-n1cccc1	-12.3% (inactive)

SMILES	growth inhibition
O=S(=O)(SC(S(=O)(=O)c1ccccc1)S(=O)(=O)c1ccccc1)c1ccccc1	72.6% (active)
CCCCCCn1c(=O)cc2n(c1=O)CCC2	3.5% (inactive)
CCCCCCCCC(C)c1cccc(C(C)CCCCCCCC)c1O (stereo not given)	14.8% (inactive)
CCOC(=O)N1Cc2cc3ccccc3nc2C1CC(=O)O (stereo not given)	-1.65% (inactive)
CC(=O)N(C(=O)CC(=O)N/N=C\c1ccc(Br)c(N(CCC#N)CCC#N)c1)c1ccc(Cl)cc1	6.2% (inactive)
CC(=O)OC(C)C1(C)CCC2CCCC(C)(C)C2C1 (stereo not given)	9.45% (inactive)
Nc1ccc(Cl)c(N)c1	14.9% (inactive)
CCNC(=S)NC1CCCCC1	-13.1% (inactive)
CC1c2c(cc(=O)n(C)c2O)C(=O)N1Cc1ccccc1 (stereo not given)	2.45% (inactive)
CC(=O)Nc1ccc(C(=O)NN2C(=O)CSC2c2ccc([N+](=O)[O-])cc2)cc1 (stereo not given)	-24.3% (inactive)
CC(C)(C)NC(=O)Oc1ccc2ccccc2c1	10.3% (inactive)
C/C(=N/N=C(N)N)c1cnn(C(=N)N)c1C	20.9% (inactive)
O=c1nc(N2CCSCC2)ccn1C1OC(CO)C(O)C1O (stereo not given)	-3.5% (inactive)
CN(C)C1=NC(NC2CCCCC2)(N(C)C)OC(N(C)C)=N1 (stereo not given)	1.9% (inactive)
c1ccc2nn(C3CCCCO3)nc2c1 (stereo not given)	5.65% (inactive)
COc1c(Cl)cc(Cl)cc1C(c1cc(Cl)cc(Cl)c1OC)C(Cl)(Cl)Cl	-3.6% (inactive)
COc1cc(Br)c(C2SCC(=O)N2c2nncs2)cc1OC (stereo not given)	-2.15% (inactive)
COc1c(O)ccc(C(=O)O)c1N	8.95% (inactive)
CC(C)OC(=O)/C=C/C(=O)OC(C)C (tested in a mixture with another compound)	-13.8% (inactive)
[N-]=[N+]=CC(=O)C(CN)(Cc1ccccc1)c1ccc(Cl)cc1 (stereo not given)	-9.45% (inactive)

Source: PubChem BioAssay (NCI)
